From PubChem BioAssay (NCATS) come the findings set out here.

The target in test [1] is Aldehyde dehydrogenase, mitochondrial (Homo sapiens) (UniProt P05091). Nature of the test: qHTS for Inhibitors of the Aldehyde Dehydrogenase Family (ALDH2) Confirmatory screens (AID 2061303; active means well fitted inhibition curve with a large enough effect; title and protocol of this record describe different tests; further: nearly all actives have a fitted effect of over 45% in size; further: potency means the concentration at half of the fitted maximal effect).
Test [2] can be described thus: qHTS for Inhibitors of the Aldehyde Dehydrogenase Family (ALDH1A2, ALDH1A3, ALDH2, ALDH3A1) (AID 2061307). Further: nearly all actives have a fitted effect of over 50% in size. On Potency: test system not described further here; potency means the concentration at half of the fitted maximal effect.
Test [3] has as its target Aldehyde dehydrogenase, mitochondrial (Homo sapiens) (UniProt P05091). Nature of the test: qHTS for Inhibitors of the Aldehyde Dehydrogenase Family (ALDH2) Primary screen (AID 2061308). Further: nearly all actives have a fitted effect of over 55% in size. Further: potency means the concentration at half of the fitted maximal effect.
Test [4] addresses Retinal dehydrogenase 2 (Homo sapiens) (UniProt O94788). Briefly: qHTS for Inhibitors of the Aldehyde Dehydrogenase Family (ALDH1A2) Confirmation screens (AID 2061314). Further: nearly all actives have a fitted effect of over 65% in size. Further: potency means the concentration at half of the fitted maximal effect.
In test [5] the target is Retinaldehyde dehydrogenase 3 (Homo sapiens) (UniProt P47895). Briefly: qHTS for Inhibitors of the Aldehyde Dehydrogenase Family (ALDH1A3) Primary screen (AID 2061315). Further: potency means the concentration at half of the fitted maximal effect.
For test [6] the target is unchanged. Briefly: qHTS for Inhibitors of the Aldehyde Dehydrogenase Family (ALDH1A3) Confirmatory screens (AID 2061311). Further: nearly all actives have a fitted effect of over 60% in size. Further: potency means the concentration at half of the fitted maximal effect.
Test [7] addresses Aldehyde dehydrogenase 1A1 (Homo sapiens) (UniProt P00352). Nature of the test: qHTS for Inhibitors of the Aldehyde Dehydrogenase Family (ALDH1A1) Confirmatory screens (AID 2061316). Further: nearly all actives have a fitted effect of over 65% in size. Further: potency means the concentration at half of the fitted maximal effect.
Test [8] can be described thus: BET inhibitor-based combinations targeting novel dependencies in MECOM-rearranged (r) AML: SET-2 cell line (AID 2202231). Further: potency means the concentration at half of the fitted maximal effect; nearly all actives have a fitted effect of over 35% in size. The settings on record: SET-2 AML cells viability, CellTiter-Glo luminescence, 48 h; viability: hits give low values, concentration not given here. Put shortly:
(§1)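 AML cell lines seeded at 500 cells/well, treated with 11-point dose curves for 48 h. Viability by CellTiter-Glo luminescence, normalised to DMSO and empty wells; activity expressed as AUC and per-cell-line Z-transformed AUC.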

A short description of test [9]: BET inhibitor-based combinations targeting novel dependencies in MECOM-rearranged (r) AML: OCI-AML3 cell line (AID 2202232). Further: potency means the concentration at half of the fitted maximal effect; nearly all actives have a fitted effect of over 35% in size. The settings on record: Potency: OCI-AML3 viability. Put shortly:
as §1

Test [10] can be described thus: BET inhibitor-based combinations targeting novel dependencies in MECOM-rearranged (r) AML: MV-4-11 cell line (AID 2202233). Further: potency means the concentration at half of the fitted maximal effect; nearly all actives have a fitted effect of over 45% in size. Put shortly: (§2)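 Cells at 500/well were exposed for 48 hr to MIPE v5.0 drugs as 11-point dose curves. Viability was read by CellTiter-Glo luminescence and normalized to DMSO and empty-well controls. Activity was expressed as AUC and per-cell-line Z-AUC.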

Test [11] can be described thus: BET inhibitor-based combinations targeting novel dependencies in MECOM-rearranged (r) AML: HNT-34 cell line (AID 2202234). Further: potency means the concentration at half of the fitted maximal effect; nearly all actives have a fitted effect of over 35% in size. Put shortly:
as §2

A short description of test [12]: BET inhibitor-based combinations targeting novel dependencies in MECOM-rearranged (r) AML: AML-191 cell line (AID 2202236; further: potency means the concentration at half of the fitted maximal effect; nearly all actives have a fitted effect of over 35% in size). Put shortly:
as §1

The nature of test [13]: BET inhibitor-based combinations targeting novel dependencies in MECOM-rearranged (r) AML: AML-194 cell line (AID 2202237; further: potency means the concentration at half of the fitted maximal effect; nearly all actives have a fitted effect of over 40% in size). Put shortly: as §1
Test [14] has as its target Retinaldehyde dehydrogenase 3 (Homo sapiens) (UniProt P47895). Nature of the test: qHTS for Inhibitors of the Aldehyde Dehydrogenase Family (ALDH1A3) Validation screen (AID 2061312). Further: nearly all actives have a fitted effect of over 45% in size.

Results filed as inconclusive are left out. Activity calls are given as the source filed them. Unless noted, the call rests on the fitted dose curve; in most records, active means well fitted curve in the direction sought with a large enough effect; inconclusive means small, poorly fitted or top-dose-only effect, or another doubt; inactive means no such curve, though single readings can be large; an effect the other way counts as inactive or inconclusive.

Regarding `CCCCN(C)C(=O)Cn1nc(-c2ccncc2)ccc1=O`, the Potency entry in [1], in test [2], in test [3], in [4] and in [5] was “inactive” in each case.

As to `COc1ccc(OC)c(-c2nnc3n2N=C(c2ccc(OC)c(OCC4CC4)c2)CS3)c1`, the Potency entry in [1], in test [2], in [3], in test [6] and in test [5] was “inactive” throughout. In test [7], the Potency was 2.25 µM (active).

As to `CC(=O)N1CCN(C(=S)Nc2cc(C)ccn2)CC1`, the Potency entry in test [1], in test [2], in [3], in test [4] and in [5] was “inactive” throughout.

`CCc1c(C)sc(NC(=O)C2CCCCC2C(=O)O)c1C(N)=O` (configuration not stated): the Potency result in test [1], in [2], in test [3], in test [4] and in [5] was “inactive” throughout.

Regarding `S=C(Nc1cc(Cl)ccn1)N1CCN(c2ccc3ccccc3n2)CC1`, the Potency in [1] was 7.94 µM (active); in test [2], 14.1 µM (active); in [3] it was 1.58 µM (active); in test [6], 22.5 µM (active); in test [7] it was 5.65 µM (active). Also, in test [5], the Potency result was “inactive”.

Turning to `COc1ccc(C2Nc3ccccc3C(=O)N2Cc2ccccc2)cc1COc1ccc(C(N)=O)cc1` (configuration not stated), the Potency was 5.62 µM (active) in test [1], 2.83 µM (active) in test [2] and 14.1 µM (active) in test [4]. For the same molecule, the Potency entry in test [3] and in test [5] was “inactive” each time.

For `CC(C)Nc1cc(-c2c[nH]c(C(=O)N[C@H](CO)c3cccc(Cl)c3)c2)c(Cl)cn1`, the Potency result in [1], in test [2], in [3], in [6] and in test [5] was “inactive” in each case. Moreover, the Potency in test [8] was 20.9 µM (active); in [9], 2.35 µM (active); in test [10], 13.2 µM (active); in test [11], 4.68 µM (active); in test [12], 7.42 µM (active); in [13] it was 8.33 µM (active).

Take `CC1(C)S[C@@H]2[C@H](NC(=O)[C@H](NC(=O)N3CCN(S(C)(=O)=O)C3=O)c3ccccc3)C(=O)N2[C@H]1C(=O)O`: the Potency result in [1], in test [2], in test [3], in test [14], in test [4] and in [5] was “inactive” throughout. The Potency entry in test [7] was “inactive”.

For the molecule `Nc1nnc(-c2cccc3ccccc23)o1`, the Potency result in test [1], in [2], in test [3], in [6], in [5] and in [7] was “inactive” each time.

Turning to `O=C1c2ccccc2NC(c2ccc(Br)o2)N1O` (configuration not stated), the Potency is 5.04 µM (active) in [1]; 10.1 µM (active) in test [2]; 1.41 µM (active) in [3]; 7.12 µM (active) in test [6]; 1.79 µM (active) in test [7].

With `Cc1cccc(-n2cnc3cc(C(=O)N4CCCC(C)(C)C4)ccc32)c1`, the Potency result in test [1], in test [2], in [3], in test [4] and in test [5] was “inactive” throughout.

Turning to `Cc1cccc(-n2cnc3cc(C(=O)N4CCC(Br)CC4)ccc32)c1`, the Potency entry in test [1], in test [2], in test [3], in [4] and in [5] was “inactive” throughout.

Regarding `O=S1(=O)N=C(Oc2ccccc2F)c2ccccc21`, the Potency result in test [1], in test [2], in test [3], in test [4] and in test [5] was “inactive” each time.

For the molecule `COc1ccc(-c2nc3ccccc3c(=O)n2Cc2ccc(CNC(=O)CO)cc2)cc1COc1ccc(NC(C)=O)cc1`, the Potency entry in [1] and in test [3] was “inactive” throughout. The Potency was 8.96 µM (active) in [2] and 15.9 µM (active) in test [4].

For the molecule `O=C(O)c1ccc(-n2cccc2/C=C2\SC(=O)N(Cc3ccccc3Cl)C2=O)cc1`, the Potency entry in test [1], in test [3] and in [5] was “inactive” each time. Also, the results for the Potency in [2] and in [4] were 7.12 µM (active) and 5.65 µM (active), respectively.

Take `CCN(CC)CCOc1ccc(/C(=C(\Cl)c2ccccc2)c2ccccc2)cc1`: the Potency entry in test [1], in test [2], in [3], in test [14], in test [4] and in [5] was “inactive” each time. Besides, in [7], the Potency result is “inactive”. Moreover, the results for the Potency in [12] and in test [13] were 18.6 µM (active) and 23.5 µM (active), respectively.

For `COc1ccc(CN(Cc2ccccc2)C(=O)c2ccccc2O)cc1`, the Potency result in [1], in test [2], in [3], in [4] and in [5] was “inactive” in each case.

With `FC(F)(F)c1ccccc1-c1nc(NCc2ccc(Cl)cc2)c2ccccc2n1`, the Potency result in [1], in test [2], in [3], in test [6], in test [5] and in test [7] was “inactive” throughout.

In the case of `Cc1cc(C)cc(C(=O)NOCCCCCC(=O)NO)c1`, the Potency entry in test [1], in test [2], in test [3] and in test [4] was “inactive” each time. In addition, the Potency in [5] was 6.31 µM (active).

With `CC(C)(C)OC(=O)N1CCN(c2ccc(NCc3ccnc(-c4ccc(C#N)cc4)n3)cc2)CC1`, the Potency in [1] was 0.504 µM (active); in [2], 0.357 µM (active); in [3], 0.282 µM (active). Besides, the Potency result in [4] and in test [5] was “inactive” in each case.

Take `Cc1cccc(S(=O)(=O)NC2CCN(C#N)C2)c1` (configuration not stated): the Potency entry in test [1], in test [2], in test [3], in test [6] and in test [5] was “inactive” in each case. Besides, the Potency in test [7] was 11.3 µM (active).

As for `Cc1ccc(OCCn2c(CCNC(=O)CCc3ccc(N)cc3)nc3ccccc32)cc1`, the Potency entry in test [1], in [2], in [3], in [4] and in test [5] was “inactive” throughout.

As for `O=C1CC(c2ccccc2)Cc2[nH]c(=O)c(-c3nc(-c4ccc(F)cc4)cs3)cc21` (configuration not stated), the Potency entry in [1], in test [2], in test [3], in [4] and in [5] was “inactive” throughout.

Consider `O=C(NCCc1nc2ccccc2n1CCOc1cccc(Br)c1)C1CCCCC1`, for which the Potency entry in test [1], in test [2], in test [3], in [4] and in [5] was “inactive” throughout.

`O=C(Nc1ccc(Cl)c(Cl)c1)Nc1ccc(-c2ccncc2)s1`: the Potency result in test [1], in test [2], in [3], in test [4] and in test [5] was “inactive” throughout. In test [7], the Potency is 8.96 µM (active).
